# Measured values taken from PubChem BioAssay (NCI).
# About 83,000 compounds went through this panel and 20% of them were active in at least one assay; those are over-represented in the sample as a whole.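 How to read the values: 0–100, growth inhibition (40 = 60% inhibited); 0, no net growth; -100 to 0, cell death (-40 = 40% of starting cells died; -100 = all dead).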 Active and inactive are the calls of the source.
# Test system: NCI-H522 lung
# Assay: NCI-60 one-dose screen, 48 h (100 = growth as untreated, 0 = no growth, -100 = all killed)
# Settings: 10 µM unless noted
# Protocol: Growth inhibition of the NCI-H522 human Non-Small Cell Lung tumor cell line is measured as a screen for anti-cancer activity. Cells are grown in 96 well plates and exposed to the test compound for 48 hours. Compounds are tested at a single concentration, which is 10^-5 M for most compounds. The reported endpoint is percent growth (GI% or GIPRCNT), where numbers from 0 - 100% represent growth inhibition, and numbers from -100% - 0 represent cell death. For example, a value of 40 represents 60% growth inhibition. A value of 0 means no net growth occurred over the course of the experiment. A value of -40 indicates 40% of cells at the beginning of the experiment died by the end of the experiment. A value of -100 means all cells are dead at the end of the experiment.
# NCI-60 Human Tumor Cell Lines Screen was performed using the standard one-dose NCI protocol, which is described in more detail at https://dtp.cancer.gov/discovery_development/nci-60/default.htm.
# Compounds with GIPRCNT values below 10 were considered active. Activity score was based on GIPRCNT using the following formula: […]
# Score is 0 for GIPRCNT values of 100 or above, 50 for GIPRCNT values of 0, and 100 for GIPRCNT values of -100.
row,Compound,growth
1,COc1cc(CN(CCC(O)N2CCCC2=O)Cc2ccc3c(c2)OCO3)cc(OC)c1OC (stereo not given),95.4% (inactive)
2,O=C(CCl)Nc1cc(O)c2c(c1)C(=O)c1cccc(O)c1C2=O,-89% (active)
3,Cc1cc(N)cc(C)c1-c1c(Br)cc(N)cc1Br,-9.5% (active)
4,CN(C)c1ccc(C2(Cl)c3ccccc3N(C)c3ccccc32)cc1,19% (inactive)
5,CCN(CC)c1ccc(/C=N/NC(=O)C[N+](C)(C)C)cc1,100% (inactive)
6,COc1cnc2c(c1)C(=O)c1c-2n(CCCN2CCCC2)c(=O)c2cc(Cl)ccc12,4.02% (active)
7,CC(C)(c1ccccc1)c1cc(O)c(C(C)(C)c2ccccc2)cc1O,-2.05% (active)
8,COc1ccc(NC(=O)Cn2c(=O)sc3c(-c4ccc(Cl)cc4)cc(-c4ccc(Cl)cc4)nc32)cc1,70% (inactive)
9,O=C(O/C(=C/c1ccccc1)C(F)(F)F)c1ccccc1,105% (inactive)
10,CNC(=O)OC1C(O[C@H]2C[C@H]3[C@@H]4CC=C5C[C@@H](O)CC[C@]5(C)[C@H]4CC[C@]3(C)[C@H]2[C@H](C)C(=O)CCC(C)C)OCC(O)C1OC1OCC(O)C(O)C1OC(=O)c1ccc(OC)cc1 (stereo not given in full),-35.8% (active)
11,CN(C)CCCn1c(=O)c2cc([N+](=O)[O-])ccc2c2cnc3[nH]ccc3c21,17.9% (inactive)
12,CCOC(=O)Nc1ccc2nc(Sc3ccc(Cl)cc3)sc2c1,28.3% (inactive)
13,CCCCCN(CCCCC)C(=O)C(CCC(=O)O)NC(=O)c1ccc(Cl)c(Cl)c1 (stereo not given),110% (inactive)
14,C#Cc1cccc(Nc2nc3cc([N+](=O)[O-])ccc3nc2Nc2ccc(O)cc2)c1,-53.6% (active)
15,Cc1ccc([C@H]2c3[nH]c4ccccc4c3C[C@H]3C(=O)N(CCCCCCC(=O)NO)CC(=O)N23)cc1,24.2% (inactive)
16,COc1ccc(-c2cnnn2-c2nonc2-n2cccc2)cc1,-4.72% (active)
17,CN1C(=O)N(C)C2C1NN=c1s/c(=C\c3ccsc3)c(=O)n12 (stereo not given),26.4% (inactive)
18,CCOc1cc(/C=N\NC(=O)C[N+](C)(C)C)ccc1O,104% (inactive)
19,O=C(Nc1ccc(Br)cc1)c1ccc(Cl)c(Cl)c1,60.2% (inactive)
20,COC(=O)C(Br)(C(=O)OC)C(Br)C(Br)C(Br)c1ccccc1 (stereo not given),-84.5% (active)

row,Compound,growth
1,O=C(CSc1nnc(Cc2ccccc2Nc2c(Cl)cccc2Cl)n1-c1ccccc1)N1N=C(c2ccc3ccccc3c2)CC1c1ccc(Cl)cc1 (stereo not given),66.1% (inactive)
2,CNCCCn1c2c(c3ccc(Cl)cc3c1=O)C(=O)c1cc(OC)cnc1-2,10.1% (inactive)
3,COc1ccc(/C(C)=N/NC(=O)c2ccc(S(C)(=O)=O)cc2)cc1OC,104% (inactive)
4,CCCCCCCCCCCCCCCC1=NC(C)(C)CN1C(C)C,-68.1% (active)
5,COc1ccc(-c2nc(SCCC(C)C)nc(Nc3ccc(C(=O)O)cc3)c2C#N)cc1,69.2% (inactive)
6,CCN(CC)CC(=O)Nc1c(C)cc(C(=O)NN)cc1C,105% (inactive)
7,Cc1cc(O)c2cc3c(O)c(O)ccc3cc2c1,88.6% (inactive)
8,COc1cc(C2CC(c3ccc(Cl)cc3)=NN2C(C)=O)ccc1Oc1ccnc2cc(Cl)ccc12 (stereo not given),40.9% (inactive)
9,COc1cc(Nc2ncccc2/C=C/C(=O)c2cc(OC)c(OC)c(OC)c2)cc(OC)c1OC,87.8% (inactive)
10,Clc1cc2nc(-c3ccccc3)c(-c3ccccc3)nc2cc1Cl,86.1% (inactive)
11,O=c1c2cc(Cl)ccc2oc2ccc(OCCCCCN3CCCCC3)cc12,36.2% (inactive)
12,CC(C)CC(=O)C(CCc1ccccn1)C(C)C (stereo not given),95.3% (inactive)
13,O=C(Nc1ccc(Cl)cc1)c1cc(-c2ccc(Cl)cc2)c2sc(=O)[nH]c2n1,-26.3% (active)
14,COc1cccc(-c2nc3sccn3c2-c2ccnc(NCCN3CCCN(C)S3(=O)=O)n2)c1,95.9% (inactive)
15,CC(C)[C@@H]1C=C2CC[C@H]3[C@](C)(CN)CCC[C@]3(C)[C@H]2CC1,86.7% (inactive)
16,OCCN(CCO)c1ccc2ccccc2c1,73.4% (inactive)
17,O=c1c2cc(Br)cc(Br)c2nc(-c2ccc(Cl)cc2)n1/N=C\c1ccccc1F,51.3% (inactive)
18,COc1cc(CN2CCC(N3CCCC3=O)c3ccccc32)cc(OC)c1OC (stereo not given),55.3% (inactive)
19,CC(C)c1ccc2c(c1)CCC1C2CCCC1(C)NCc1ccccc1 (stereo not given),9.67% (active)
20,CC(C)(C)[Si](C)(C)OC1[C@@H](O[Si](C)(C)C(C)(C)C)[C@@H](CNC(=O)NC(=O)NC(=O)CCl)O[C@H]1n1cnc2c(NC(=O)Nc3ccccc3)ncnc21 (stereo not given in full),-78.6% (active)
